Measurements: the supplement of paper PMC9694430

Columns and labels:
Test in all cases: thermal shift delta Tm vs DMSO control; higher = stronger stabilization (binding)
Conditions in all cases: 12.5 µM; protein concentration 2 µM
LOC_OS01G01410-cb001 = tested on: LOC_OS01G01410-cb001
In short: (§1)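 Purified, E. coli-expressed rice kinase domain constructs were tested by differential scanning fluorimetry in 96-well plates: 19.5 μl of 2 μM kinase in 100 mM potassium phosphate pH 7.5, 150 mM NaCl, 10% glycerol, 5 × SYPRO Orange, plus compound in DMSO. Fluorescence was read from 25°C to 95°C at 0.05°C/s. Melting temperatures came from Boltzmann fits, and the shift is the triplicate mean relative to protein with DMSO alone.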

LOC_OS01G02750-cb003 = tested on: LOC_OS01G02750-cb003
In short: as §1

LOC_OS01G10900-cb004 = tested on: LOC_OS01G10900-cb004
In short: as §1

LOC_OS01G13800-cb001 = tested on: LOC_OS01G13800-cb001
In short: as §1

LOC_OS01G14860-cb001 = tested on: LOC_OS01G14860-cb001
In short: as §1

LOC_OS01G21960-cb002 = tested on: LOC_OS01G21960-cb002
In short: as §1

LOC_OS01G39600-cb002 = tested on: LOC_OS01G39600-cb002
In short: as §1

LOC_OS01G48390-cb002 = tested on: LOC_OS01G48390-cb002
In short: as §1

LOC_OS01G51400-cb002 = tested on: LOC_OS01G51400-cb002
In short: as §1

LOC_OS01G52050-cb004 = tested on: T1, LOC_OS01G52050-cb004
T1 sequence (whole entry): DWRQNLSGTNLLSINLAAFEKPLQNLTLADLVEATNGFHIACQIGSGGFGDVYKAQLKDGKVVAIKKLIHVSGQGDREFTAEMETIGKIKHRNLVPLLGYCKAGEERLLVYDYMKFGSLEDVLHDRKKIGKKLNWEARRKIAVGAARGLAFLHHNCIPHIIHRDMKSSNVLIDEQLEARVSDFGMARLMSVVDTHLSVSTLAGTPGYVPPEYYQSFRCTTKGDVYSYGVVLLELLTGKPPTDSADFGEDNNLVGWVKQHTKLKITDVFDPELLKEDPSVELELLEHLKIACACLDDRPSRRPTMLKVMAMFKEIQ
In short: as §1

LOC_OS01G57100-cb003 = tested on: LOC_OS01G57100-cb003
In short: as §1

LOC_OS01G60330-cb001 = tested on: LOC_OS01G60330-cb001
In short: as §1

LOC_OS01G60700-cb002 = tested on: LOC_OS01G60700-cb002
In short: as §1

LOC_OS01G63280-cb003 = tested on: LOC_OS01G63280-cb003
In short: as §1

LOC_OS01G67340-cb003 = tested on: LOC_OS01G67340-cb003
In short: as §1

LOC_OS01G70970-cb002 = tested on: LOC_OS01G70970-cb002
In short: as §1

LOC_OS02G07810-cb001 = tested on: LOC_OS02G07810-cb001
In short: as §1

LOC_OS02G08530-cb003 = tested on: LOC_OS02G08530-cb003
In short: as §1

LOC_OS02G14120-cb001 = tested on: LOC_OS02G14120-cb001
In short: as §1

LOC_OS02G17970-cb001 = tested on: LOC_OS02G17970-cb001
In short: as §1

| Compound | thermal shift delta Tm (LOC_OS01G01410-cb001) | thermal shift delta Tm (LOC_OS01G02750-cb003) | thermal shift delta Tm (LOC_OS01G10900-cb004) | thermal shift delta Tm (LOC_OS01G13800-cb001) | thermal shift delta Tm (LOC_OS01G14860-cb001) | thermal shift delta Tm (LOC_OS01G21960-cb002) | thermal shift delta Tm (LOC_OS01G39600-cb002) | thermal shift delta Tm (LOC_OS01G48390-cb002) | thermal shift delta Tm (LOC_OS01G51400-cb002) | thermal shift delta Tm (LOC_OS01G52050-cb004) | thermal shift delta Tm (LOC_OS01G57100-cb003) | thermal shift delta Tm (LOC_OS01G60330-cb001) | thermal shift delta Tm (LOC_OS01G60700-cb002) | thermal shift delta Tm (LOC_OS01G63280-cb003) | thermal shift delta Tm (LOC_OS01G67340-cb003) | thermal shift delta Tm (LOC_OS01G70970-cb002) | thermal shift delta Tm (LOC_OS02G07810-cb001) | thermal shift delta Tm (LOC_OS02G08530-cb003) | thermal shift delta Tm (LOC_OS02G14120-cb001) | thermal shift delta Tm (LOC_OS02G17970-cb001) |
| --- | --- | --- | --- | --- | --- | --- | --- | --- | --- | --- | --- | --- | --- | --- | --- | --- | --- | --- | --- | --- |
| S=C(NCc1ccc2c(c1)OCO2)N1CCN(c2ncnc3c2oc2ccccc23)CC1 [Amuvatinib (MP-470)] | 0.66 °C | -0.56 °C | 0.77 °C | 1.03 °C | 0.42 °C | 0.46 °C | 0.21 °C | 0.88 °C | 0.31 °C | 1.3 °C | 1.62 °C | 1.4 °C | 1.01 °C | 0.5 °C | 0.84 °C | 0.42 °C | 1.04 °C | 1.09 °C | 0.42 °C | 1.14 °C |
| CCn1c(-c2nonc2N)nc2cnc(Oc3cccc(NC(=O)c4ccc(OCCN5CCOCC5)cc4)c3)cc21 | 0.15 °C | 1.24 °C | 1.47 °C | 0.89 °C | 6.06 °C | 0.9 °C | 0.75 °C | 1.02 °C | 0.31 °C | 0.93 °C | 0.1 °C | 1.01 °C | 1.61 °C | 0.37 °C | 1.07 °C | 0.14 °C | 0.95 °C | 1.19 °C | -0.13 °C | 1.79 °C |
| O=C(O)CCC(=O)Nc1ccc(Br)cn1 [Bikinin] | 0.12 °C | 0.77 °C | -0.24 °C | 0.21 °C | 1.54 °C | 0.85 °C | -0.26 °C | 0.5 °C | 0.37 °C | 0.34 °C | 3.66 °C | 0.91 °C | 0.53 °C | 0.52 °C | 0.6 °C | 0.23 °C | 0.66 °C | 0.69 °C | 0.3 °C | 0.9 °C |
| CC(=O)c1c(C)c2cnc(Nc3ccc(N4CCNCC4)cn3)nc2n(C2CCCC2)c1=O | 0.65 °C | 0.74 °C | 0.47 °C | -0.38 °C | 2.26 °C | 0.28 °C | 0.65 °C | 0.1 °C | 0 °C | 0.98 °C | -0.7 °C | 1.73 °C | 0.15 °C | -0.12 °C | 1.56 °C | 0.58 °C | -0.42 °C | 1.29 °C | 4.13 °C | 0.68 °C |
| FC(F)(F)c1ccc(/C=C/c2nc(COc3ccc(CCCCn4ccnn4)cc3)co2)cc1 [Mubritinib (TAK 165)] | 0.34 °C | -0.49 °C | 0.23 °C | 0.16 °C | 0.08 °C | -0.04 °C | -0.52 °C | 0.23 °C | -0.08 °C | 0.24 °C | 0.83 °C | 0.99 °C | 0.41 °C | 0.22 °C | -0.98 °C | 0.3 °C | 0.23 °C | 0.63 °C | 0.38 °C | 0.37 °C |
| CCOc1cc(C(=O)N2CCC(N3CCN(C)CC3)CC2)ccc1Nc1ncc2c(n1)N(C1CCCC1)c1ccccc1C(=O)N2C | 0.26 °C | 0.37 °C | 0.01 °C | -0.42 °C | 0 °C | 0.3 °C | -0.95 °C | 0 °C | -0.1 °C | -0.46 °C | 1.18 °C | 1.19 °C | 0.58 °C | -0.25 °C | 0.42 °C | 0.05 °C | 0.06 °C | 0.54 °C | -0.51 °C | -0.43 °C |
| OCCn1cc(-c2ccc3c(c2)CC/C3=N\O)c(-c2ccncc2)n1 | 0.98 °C | -2.29 °C | 0.31 °C | 0.39 °C | 0.01 °C | 0.47 °C | 0.93 °C | 0.73 °C | 0.39 °C | -0.04 °C | 0.82 °C | 1.25 °C | 0.99 °C | 0.67 °C | -0.31 °C | 0.26 °C | 1.43 °C | 1 °C | 0.49 °C | 0.48 °C |
| COC1(c2sc3c(N4CCOCC4)nc(-c4cnc(N)nc4)nc3c2C)COC1 | 1.79 °C | -0.24 °C | 1.43 °C | 0.47 °C | 0.4 °C | 0.39 °C | 0.28 °C | 0 °C | -0.11 °C | 0.03 °C | 0.25 °C | 2.64 °C | 0.38 °C | -0.37 °C | 0.5 °C | 0.89 °C | 0.33 °C | 2.22 °C | 0.63 °C | 0.32 °C |
| COc1ccc([C@@H]2OC[C@H]3[C@@H]2CO[C@@H]3c2ccc(O[C@@H]3O[C@H](CO)[C@@H](O)[C@H](O)[C@H]3O)c(OC)c2)cc1OC [Forsythin] | 0.23 °C | 1.02 °C | 0.51 °C | -0.29 °C | 0.27 °C | 0.16 °C | -0.84 °C | 0.13 °C | 0.31 °C | 1.57 °C | 0.47 °C | -0.03 °C | -0.08 °C | -0.19 °C | 0.01 °C | 0.21 °C | -0.9 °C | 0.57 °C | 0.19 °C | -0.6 °C |
| Cc1cc(Nc2ncc(Cl)c(Nc3ccccc3S(=O)(=O)C(C)C)n2)c(OC(C)C)cc1C1CCNCC1 [Ceritinib (LDK378)] | 0.47 °C | 1.1 °C | 0.21 °C | -0.57 °C | 0.83 °C | 0.34 °C | 2.1 °C | 0.85 °C | 0.35 °C | 0.22 °C | 1.94 °C | 0.68 °C | 1.4 °C | 0.34 °C | 0.19 °C | 0.94 °C | 0.36 °C | 5.56 °C | 1.28 °C | 0.2 °C |
